M1 antag = human M1 muscarinic receptor antagonists, primary screen, CHO-K1 cells, Fluo-8 calcium fluorescence, 1536-well. CHO-K1 hM1, ACh EC80 antagonist. inhibition, % at 3 µM. AID 588852, 2011. 360,000 compounds, 1.3% hits;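 active means percent inhibition above its own plate's cutoff, namely the mean of that plate's compound wells plus 3 SD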;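 further: peak over basal fluorescence ratio during 140 s after agonist addition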
Target sequence (P11229 whole entry, looked up): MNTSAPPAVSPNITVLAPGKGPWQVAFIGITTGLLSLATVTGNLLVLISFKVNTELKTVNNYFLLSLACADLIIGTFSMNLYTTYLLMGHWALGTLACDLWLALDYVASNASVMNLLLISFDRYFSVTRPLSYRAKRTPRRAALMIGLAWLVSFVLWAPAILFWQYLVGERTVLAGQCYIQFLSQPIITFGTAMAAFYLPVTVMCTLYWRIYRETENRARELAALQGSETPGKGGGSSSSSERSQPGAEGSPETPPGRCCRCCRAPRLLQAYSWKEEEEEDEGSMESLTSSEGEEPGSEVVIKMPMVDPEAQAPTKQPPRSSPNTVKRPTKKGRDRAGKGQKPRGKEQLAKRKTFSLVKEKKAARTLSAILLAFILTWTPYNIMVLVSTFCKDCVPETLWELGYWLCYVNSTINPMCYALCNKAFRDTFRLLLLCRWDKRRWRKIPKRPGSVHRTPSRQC
M1 PAM parental = nonselective calcium activators in parental CHO-K1 cells, primary screen, counter-screen for M1 PAM project, cell-based, Fluo-8 calcium fluorescence, full deck, 1536-well. 360,000 compounds, 0.02% hits. ATP EC20; 0% at ATP EC20, 100% at ATP max. activation, % at 3 µM;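 active means activation above the run cutoff, the mean activation of all test compounds plus 3 SD, cut at about 40% in these data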;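 further: peak over basal fluorescence ratio in a 140 s read after ATP addition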
CHRM1 agonist = human M1 muscarinic receptor agonists, primary screen, Fluo-8 calcium fluorescence, CHO-K1 cells, HTS. activation, % at 3 µM. CHO-K1 hM1, agonist mode; 0% DMSO, 100% acetylcholine EC100. 360,000 compounds, 0.33% hits;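 active means activation above the run's mean compound activation plus 3 SD, cut at about 16% in these data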;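 further: peak over basal fluorescence ratio within a 140 s kinetic read after compound addition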
M1 ag parental = counter-screen for M1 agonists: effect in parental CHO-K1 cells; activation, % at 3 µM; 360,000 compounds, 0.48% hits; Fluo-8 calcium fluorescence; scaled to maximal ATP response, vehicle zero; in the data active means activation above about 15%;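 further: untransfected CHO-K1 host cells lacking M1 receptor as counterscreen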
CHO-K1 Ca antag = nonselective inhibitor or artifact in parental CHO-K1 cells | ATP-induced calcium, Fluo-8 fluorescence | inhibition, % at 3 µM | 360,000 compounds, 0.6% hits | AID 602250;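 active means inhibition above a per-plate cutoff, the plate's mean sample inhibition plus 3 SD, cut at about 24% in these data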
M1 PAM = human M1 muscarinic receptor positive allosteric modulators, primary screen, CHO-K1 cells, Fluo-8 calcium fluorescence, 1536-well; Muscarinic acetylcholine receptor M1 (Homo sapiens), P11229; CHO-K1 hM1, ACh EC20; 0% = ACh EC20, 100% = maximal ACh; activation, % at 3 µM; 360,000 compounds, 0.088% hits; in the data active means activation above about 19%, passing the limit was not always enough
Of the large screens only hits and unclear results are named; the others gave an inactive call. Sampled rows, rich in hits. Any-hit rate of the full collection: about 2.4%.

COc1ccc(NC(=O)COc2ccccc2C(N)=O)cc1S(=O)(=O)N1CCCCC1	none
Cc1cc([N+](=O)[O-])ccc1NC(=O)c1ccco1	none
CN(C)c1ccc(C(=O)C=Cc2ccc([N+](=O)[O-])cc2)cc1	none
CSC1=NSC2=NC(=O)/C(=C\c3coc4ccccc4c3=O)C(=N)N12	M1 antag 35, CHRM1 agonist 45, M1 ag parental 20
O=C(O)/C=C/C(=O)N1CCN(C(c2ccccc2)c2ccccc2)CC1	M1 antag 41.9
COc1ccccc1CC(=O)Nc1ccc(S(=O)(=O)N(C)C2CCN(C)CC2)cc1	none
CC1(C)C(C=C(Cl)Cl)C1C(=O)N1CCN(Cc2ccccc2)CC1 (centres undefined)	M1 antag 42
Cn1c(=O)[nH]c(=O)c2c1nc(N1CCOCC1)n2CCCSc1ncccn1	M1 ag parental 15.6
COc1ccc(CCn2c(N)cc(=O)[nH]c2=O)cc1OC	M1 antag 28
COc1ccc(CC(=O)O/N=C(\N)c2ccccc2)cc1OC	none
COC(=O)c1cc(Br)ccc1NC(=O)Nc1ccccc1	none
Cn1cc(CNC(=O)C2CCC(=O)N(Cc3ccccc3F)C2)cn1 (centres undefined)	M1 PAM 26
COc1cc(C2=NOC(C(=O)Nc3ccc4c(c3)OCO4)C2)cc(OC)c1OC (centres undefined)	M1 ag parental 18
O=Cc1ccc(OC2OCCOC2Oc2ccc(C=O)cc2)cc1 (centres undefined)	none
O=C(NCCCN1CCCC1)c1ccc2c(Cl)c3c(nc2c1)CCCC3	none
Cc1cc(N2C(=O)C3C4C=CC(C4)C3C2=O)ccc1NC(=O)c1cccs1 (centres undefined)	CHO-K1 Ca antag 47
OCCN(Cc1ccccc1)C(=S)Nc1ccc(Cl)cc1Cl	none
COc1cc(C(=O)OC(C)CN2C(C)CCCC2C)cc(OC)c1OC (centres undefined)	none
CNc1snc(C)c1C(=O)OCC(=O)c1ccc(OC)c(F)c1	M1 antag 40.4
O=C(/C=C/Nc1ccccc1)c1ccc(Oc2ncccn2)cc1	CHO-K1 Ca antag 26
COc1cccc(C#CC2=CC(=O)C[C@H](c3ccc(F)cc3)C2)c1	none
CN(N)C(=S)Nc1ccc(Cl)cc1	none
CC(Sc1nnc(C(C)Oc2ccc(F)cc2)o1)C(=O)NCc1ccc2c(c1)OCO2 (centres undefined)	none
CCCCCCCCCCCCN1[C@@H](CC(=O)OC)c2cc(F)ccc2S1(=O)=O	M1 PAM 31.6
Cn1c(N)c(C(=O)N2CCN(c3ccccc3)CC2)c(=O)n(C)c1=O	none
CCN(CC)Cc1c(C(=O)N/N=C/c2cccs2)nnn1-c1nonc1N	none
CN(C)c1nc(N)c2nccnc2n1	none
C[C@@H]1CCCN1[C@H]1CS(=O)(=O)N[C@@H]1COCc1ccccc1	none
CCCCn1c(N)c(N(CC)C(=O)CSc2nnnn2-c2cc(C)ccc2C)c(=O)[nH]c1=O	none
Cc1ccccc1NC(=O)N1CCCC(c2nc(-c3ccc(C(C)C)cc3)no2)C1 (centres undefined)	M1 ag parental 17
Cc1c(CC(=O)NCC(=O)NCC(=O)N[C@@H](Cc2ccccc2)C(=O)O)c(=O)oc2c(C)c(O)ccc12	none
COc1cc(OC)c(NC(=O)CCNC(=O)Cn2cnc3ccccc3c2=O)cc1Cl	M1 PAM 26
Cc1ccc(CCNS(=O)(=O)c2cc3c(cc2Cl)NC(=O)CO3)cc1	none
CCCCCCSc1ccc([C@H]2N[C@@](C)(C(=O)OC)[C@H]3C(=O)N(C)C(=O)[C@@H]23)cc1	M1 antag 36
Cc1nnc2ccc(Oc3ccc(-c4ccccc4)cc3)nn12	M1 antag 34, CHO-K1 Ca antag 40
CN(CC(=O)Nc1ccc(Cl)c(C(F)(F)F)c1)CC(=O)NC1CCCCC1	M1 antag 26
Cc1csc2ncnc(N3CCN(C(=S)Nc4ccc(C(F)(F)F)cc4)CC3)c12	M1 antag 43
O=S(=O)(Nc1ccc(-c2csc(-c3ccccc3)n2)cc1)c1ccc(F)cc1	none
CCC(=O)c1ccc(OCc2ccccc2)c(OC)c1	none
C[C@@H](CC#N)CN1CC[C@H](C(C)(C)C)CCC1=O	none
CN1C(=S)N(c2cccnc2)C(=O)/C1=C\c1ccc(C(C)(C)C)cc1	none
COc1ccc([C@@H]2C[C@H]3[C@@H](CN2S(=O)(=O)c2ccccc2)C(=O)C[C@@H](c2ccc(OC)cc2)N3S(=O)(=O)c2ccccc2)cc1	CHO-K1 Ca antag 28
Cc1ccc(SCC(=O)OCC(=O)N(C)CC(=O)Nc2ccc(F)cc2)cc1C	CHRM1 agonist 32.5, M1 ag parental 45.6
Cc1ccc(S(=O)(=O)N(C)CC(=O)Nc2nnc(CC(C)C)s2)cc1	none
Cc1ccc(-n2nnnc2CNC(=O)c2ccc(Br)o2)cc1C	none
CC1CCC(C(C)C)C(OCC(O)CN2CCCC(C)C2)C1 (centres undefined)	none
CC(C)(C#CC(O)(c1ccccc1)c1ccccc1)N1CCCCC1	M1 antag 93
COc1cccc(CN(C)CC(=O)Nc2cccc(S(=O)(=O)N(C)c3ccccc3)c2)c1OC	none
CCN1CCN(S(=O)(=O)c2ccc(S(=O)(=O)N(CC)Cc3ccccc3)cc2)CC1	M1 ag parental 22
O=C(Nc1ccccc1)Nc1cccc(C(F)(F)F)c1	CHO-K1 Ca antag 30.0
CN(C)c1ccc(-c2nn3c(C4CCCCC4)nnc3s2)cc1	CHO-K1 Ca antag 30
CCOC(=O)C1C(=O)CC(C)(O)C(C(=O)OCC)C1c1ccc(N(CC)CC)cc1 (centres undefined)	none
COc1ccc(S(=O)(=O)N2CCCC2C(=O)n2nc(C)cc2C)cc1 (centres undefined)	CHO-K1 Ca antag 30
Cc1ccc(S(=O)(=O)NCCC(=O)NC2CC2)cc1	none
Cn1cccc1C(=O)NC1CCCCCC1	none
O=C(CSc1n[nH]c(-c2ccccc2)n1)N1CCOCC1	none
CNc1nc2cc([N+](=O)[O-])c([N+](=O)[O-])cc2nc1NC	M1 antag 30, M1 ag parental 18, CHO-K1 Ca antag 39
Oc1ccc(N=Nc2ccc3c(c2)OCCO3)c2ncccc12	M1 antag 32, M1 ag parental 17
Cc1ccc(N2C(=O)C3N=NN(CC(=O)N4N=C(c5ccccc5)CC4c4ccccc4)C3C2=O)cc1 (centres undefined)	CHO-K1 Ca antag 24
COc1cc(/C=C2\S/C(=N/S(=O)(=O)c3ccc(C)cc3)NC2=O)c([N+](=O)[O-])cc1OC	none
O=C(Nc1nnc(-c2ccc3c(c2)CCCC3)o1)c1ccccc1	CHRM1 agonist 17.0
Cn1c(=O)[nH]c(=O)c2c1nc(N1CCCCC1)n2C/C=N/NC(=O)c1cc(Br)ccc1O	M1 ag parental 26
COc1cccc(CNc2ccc(C)c(Cl)c2)c1	M1 ag parental 17
CC(C)(C)C(=O)/C=c1\[nH]c(=O)/c(=C\c2ccc(C#N)cc2)s1	CHO-K1 Ca antag 25
CCOC(=O)/C(=N\Nc1ccc(Cl)cc1)Sc1nnc(-c2ccc(OC)cc2)n1C	none

Screening results from PubChem BioAssay.
